Consider 14 compounds from PubChem BioAssay (NCI).

Each structure is given as a SMILES string. This is part of a sample that, as a whole, favours compounds with a hit. Of some 83,000 tested, about 20% had one in any assay.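 Cells were grown in 96-well plates and exposed to the test compound at a single concentration for 48 hours; results are reported as percent growth, with values below 10 considered active.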 Unmarked numbers belong to inactive results. Activity calls are given as the source filed them.

Some test systems named below: NCI-H23 lung; NCI-H226 lung; NCI-H322M lung; HOP-62 NSCLC; NCI-H460 lung; HOP-92 NSCLC; NCI-H522 lung; A549/ATCC NSCLC; 786-0 renal; COLO 205 colon.
What all share (test): NCI-60 one-dose screen, 48 h (100 = growth as untreated, 0 = no growth, -100 = all killed)
Settings in all cases: 10 µM unless noted

Turning to `Cc1[nH]c(C(=O)Nc2ccccc2OC2CCNCC2)c(Cl)c1Cl`, the growth in the assay with NCI-H23 lung is 42.8%; in the assay with NCI-H226 lung, 98.6%; with NCI-H322M lung it was 31.3%; in the assay with HOP-62 NSCLC, 11.4%; in the assay with NCI-H460 lung, 5.07% (active); with HOP-92 NSCLC it was -2.05% (active). Further, the values for the growth in the assay with NCI-H522 lung, in the assay on A549/ATCC NSCLC and in the assay with 786-0 renal were -24.7% (active), 27.3% and -56.6% (active), respectively.

In the case of `Nc1cc(C(=O)NC[C@H]2CN(c3ccc(N4CCC(C(=O)O)CC4)cc3)C(=O)O2)ccc1Cl`, the growth in the assay with NCI-H23 lung is 95.1%; in the assay on NCI-H226 lung, 100%; in the assay with NCI-H322M lung, 107%; in the assay on HOP-62 NSCLC, 99%; in the assay with NCI-H460 lung, 103%; in the assay on HOP-92 NSCLC, 98.4%. In addition, the growth in the assay on NCI-H522 lung was 92%; with A549/ATCC NSCLC, 98.5%; with 786-0 renal it was 101%.

Consider `Cc1nc2sc(C(=O)Nc3ccc(Br)cc3)c(N)c2cc1C(O)c1ccccc1` (configuration not stated), for which the growth in the assay with NCI-H23 lung is 61.1%; with NCI-H226 lung, 68%; in the assay on NCI-H322M lung, 90.4%; in the assay on HOP-62 NSCLC, 67.5%; with NCI-H460 lung, 69%; in the assay with HOP-92 NSCLC, 77%. For the same compound, the growth was 60.5% with NCI-H522 lung, 64.4% with A549/ATCC NSCLC and 81% with 786-0 renal.

Take `NS(=O)(=O)c1ccccc1NC(=O)Nc1nc2ccccc2s1`: the growth in the assay on NCI-H23 lung is 90.8%; with NCI-H226 lung, 91.5%; in the assay on NCI-H322M lung, 98%; in the assay with HOP-62 NSCLC it was 96.1%; in the assay on NCI-H460 lung, 103%; in the assay with HOP-92 NSCLC it was 99.1%. For the same compound, the growth in the assay on NCI-H522 lung is 91.9%; with A549/ATCC NSCLC, 101%; in the assay on 786-0 renal, 98%.

`COC(=O)[C@@H](CCCCNC(=O)[C@]12CCC(C)(C)C[C@@H]1C1=CC[C@@H]3[C@@]4(C)C/C(=C/c5ccco5)C(=O)C(C)(C)[C@@H]4CC[C@@]3(C)[C@]1(C)CC2)NC(=O)[C@]12CCC(C)(C)C[C@@H]1C1=CC[C@@H]3[C@@]4(C)C/C(=C/c5ccco5)C(=O)C(C)(C)[C@@H]4CC[C@@]3(C)[C@]1(C)CC2`: the growth in the assay with NCI-H23 lung was 106%; in the assay with NCI-H226 lung, 103%; in the assay on NCI-H322M lung, 93.9%; with HOP-62 NSCLC, 104%; with NCI-H460 lung, 107%; in the assay with HOP-92 NSCLC, 114%. In addition, the values for the growth with NCI-H522 lung, with A549/ATCC NSCLC and in the assay on 786-0 renal were 94.1%, 100% and 104%, respectively.

With `CCC(C)(C)C(=O)O[C@H]1C[C@@H](C)C=C2C=C[C@H](C)[C@H](CC[C@@H]3CC(SCCN)CC(=O)O3)[C@H]21` (some centres not stated), the growth is 98.2% with NCI-H23 lung; 98.3% in the assay with NCI-H226 lung; 97.4% with NCI-H322M lung; 98.9% in the assay on HOP-62 NSCLC; 107% with NCI-H460 lung; 34.6% in the assay on HOP-92 NSCLC. Moreover, the values for the growth in the assay with NCI-H522 lung, in the assay on A549/ATCC NSCLC and in the assay with 786-0 renal were 65.4%, 75.7% and 102%, respectively.

Consider `COC(=O)Nc1nc2ccc(S(=O)c3ccccc3)cc2[nH]1` (configuration not stated), for which the growth in the assay on NCI-H23 lung was 64.4%; in the assay with NCI-H226 lung, 92.9%; in the assay on NCI-H322M lung, 88%; with HOP-62 NSCLC, 99.4%; in the assay with NCI-H460 lung, 60.3%; in the assay with HOP-92 NSCLC, 75.5%. In addition, the growth was 65.8% with NCI-H522 lung, 57.7% with A549/ATCC NSCLC and 80.4% in the assay on 786-0 renal.

As for `O=C1C(Cl)=C(Nc2ccc(S(=O)(=O)N3CCOCC3)cc2)C(=O)c2ccccc21`, the growth in the assay on NCI-H23 lung is 83.5%; with NCI-H226 lung, 84.5%; in the assay with NCI-H322M lung it was 99.8%; with HOP-62 NSCLC, 86.3%; in the assay on NCI-H460 lung, 94.9%; with HOP-92 NSCLC, 25.7%. Also, the values for the growth in the assay on NCI-H522 lung, with A549/ATCC NSCLC and with 786-0 renal were 21%, 80.8% and 71%, respectively.

As for `CCSc1oc(-c2ccccc2)nc1[P+](c1ccccc1)(c1ccccc1)c1ccccc1`, the growth is -11.8% (active) with NCI-H23 lung; -2.47% (active) in the assay on NCI-H226 lung; -6.18% (active) in the assay on NCI-H322M lung; 0.275% (active) in the assay with HOP-62 NSCLC; 0.695% (active) in the assay on NCI-H460 lung; -27.9% (active) with HOP-92 NSCLC. In addition, the growth in the assay on NCI-H522 lung was -20.3% (active); with A549/ATCC NSCLC it was 9.29% (active); in the assay with 786-0 renal, 13.4%; in the assay with COLO 205 colon, -45.5% (active).

As for `O=C(N(c1ccccc1)c1ccccc1)n1cc(I)c2nc(Cl)nc(Cl)c21`, the growth is 72.6% in the assay with NCI-H23 lung; 71.8% in the assay with NCI-H226 lung; 92.6% in the assay on NCI-H322M lung; 43.9% in the assay with HOP-62 NSCLC; 43.8% in the assay with NCI-H460 lung; 71.8% with HOP-92 NSCLC. Moreover, the growth in the assay with NCI-H522 lung is 3.35% (active); in the assay with A549/ATCC NSCLC, 60.2%; with 786-0 renal it was 57.7%.

As to `CC1CN(S(=O)(=O)c2oc(-c3ccc(Cl)cc3)nc2C#N)CC(C)O1` (configuration not stated), the growth with NCI-H23 lung was 77.8%; in the assay on NCI-H226 lung it was 87.4%; in the assay with NCI-H322M lung it was 97.9%; in the assay with HOP-62 NSCLC, 101%; with NCI-H460 lung, 103%; with HOP-92 NSCLC it was 76.3%. Moreover, the growth with NCI-H522 lung is -16.2% (active); in the assay with A549/ATCC NSCLC, 100%; with 786-0 renal, 79%.

For `COC(=O)c1cc(N=C2NC(=O)/C(=C/C=C/c3ccccc3)S2)ccc1O`, the growth was 37.2% in the assay on NCI-H23 lung; 37.5% in the assay with NCI-H226 lung; 47.2% in the assay on NCI-H322M lung; 44.5% in the assay with HOP-62 NSCLC; 12.1% in the assay with NCI-H460 lung; 34.3% with HOP-92 NSCLC. In addition, the figures for the growth in the assay on NCI-H522 lung, in the assay with A549/ATCC NSCLC and in the assay on 786-0 renal were 19.4%, 30.8% and 20.4%, respectively.

As for `O=C1NC(=C(Cl)Cl)/C(=N\S(=O)(=O)NCc2ccccc2)N1`, the growth in the assay with NCI-H23 lung is 104%; in the assay on NCI-H226 lung, 99.2%; in the assay with NCI-H322M lung, 99.3%; in the assay on HOP-62 NSCLC, 102%; in the assay with NCI-H460 lung, 110%; with HOP-92 NSCLC it was 107%. The results for the growth in the assay with NCI-H522 lung, in the assay with A549/ATCC NSCLC and in the assay on 786-0 renal were 81.4%, 94.1% and 100%, respectively.

As for `Cc1cccc(/C=C/c2c(C(=O)/C=C/c3ccccc3)c(C)nc3ccccc23)c1`, the growth with NCI-H23 lung was -57.9% (active); in the assay on NCI-H226 lung, -16.5% (active); with NCI-H322M lung it was 9.28% (active); in the assay with HOP-62 NSCLC, -48.1% (active); in the assay on NCI-H460 lung, -71.8% (active); with HOP-92 NSCLC it was -1.2% (active). The results for the growth with NCI-H522 lung, in the assay with A549/ATCC NSCLC and in the assay on 786-0 renal were -58.7% (active), -34.8% (active) and -55.5% (active), respectively.
